Source: PubChem BioAssay (The Scripps Research Institute Molecular Screening Center)
Rows were chosen to be rich in hits. Some 2.8% of all compounds tested hit in one or more screens of this group.
SMARCA2 activ: SMARCA2 function activation, primary screen. actives 1% (n = 370,000). activation, % at 9.1 µM. MG213 cells, MMTV-luciferase reporter, dexamethasone, overnight; in the data active means activation above about 7.8%
bovine MsrA act: bovine methionine sulfoxide reductase A activation | actives 0.3% (n = 360,000) | purified bovine MsrA, absorbance read-out | activation, % at 10.6 µM; in the data active means activation above about 7.5%
KLK7 zymogen act: proKLK7 (human) activation, primary screen; P49862; purified proKLK7, EDANS-DABCYL substrate fluorescence; 100% is mature enzyme control, 0% vehicle; activation, % at 7 µM; actives 0.9% (n = 370,000); AID 652039;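 active means activation above the mean of all tested compounds plus 3 SD, computed per campaign excluding outliers beyond control limits, cut at about 13% in these data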
Target sequence (P49862 whole entry, looked up): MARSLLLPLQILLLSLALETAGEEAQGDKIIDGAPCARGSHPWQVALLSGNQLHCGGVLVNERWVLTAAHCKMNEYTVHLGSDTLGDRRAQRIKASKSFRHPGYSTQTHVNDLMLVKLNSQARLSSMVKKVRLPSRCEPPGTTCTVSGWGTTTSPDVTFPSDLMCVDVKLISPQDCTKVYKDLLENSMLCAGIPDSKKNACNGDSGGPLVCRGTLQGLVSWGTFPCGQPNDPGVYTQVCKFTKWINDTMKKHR
MsrA inh: inhibits bovine methionine sulfoxide reductase A | purified bovine MsrA, absorbance read-out | actives 0.75% (n = 360,000) | AID 651718 | inhibition, % at 15.5 µM; in the data active means inhibition above about 4.5%
SMARCA2 conf: confirmation of SMARCA2 (BRM) function activators. shares compounds with SMARCA2 activ. MG213 cells, MMTV-luciferase with dexamethasone, luminescence, overnight; MG213 cells expressing E1A, Rb sequestered; DMSO wells 0%, reference activator 100%. activation, % at 9.1 µM. actives 30% (n = 3,500). AID 652260;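 active means activation above its plate's cutoff, the mean activation of tested wells plus 3 SD, cut at about 7.9% in these data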
GAL4-VP16 Luc: activates GAL4-VP16 luciferase, flagging SMARCA2 activator hits; shares compounds with SMARCA2 activ; HEK293 GAL4-VP16 pG5luc reporter, luciferase luminescence; scaled: DMSO wells 0%, SAHA wells 100%; activation, % at 9.1 µM; actives 41% (n = 3,500);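 active means activation above the solvent-only control well mean plus 3 SD, averaged across control plates, cut at about 5.2% in these data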
Large screens that a line does not name were inactive (follow-up assays come after a bar, where shown).

COc1c(C(=O)Nc2nccs2)ccc2ccccc12	SMARCA2 activ 10 | SMARCA2 conf 10 | GAL4-VP16 Luc 11
O=C(Nc1ccc(-c2nc3cccnc3s2)cc1)c1ccco1	SMARCA2 activ 8.2 | SMARCA2 conf inactive | GAL4-VP16 Luc 10
COc1ccccc1OCCNC(=O)c1ccc(C(C)(C)C)cc1	SMARCA2 activ 8.2 | SMARCA2 conf inactive | GAL4-VP16 Luc inactive
Cc1sc2nc(CN3CCCCC3)nc(Nc3ccc4c(c3)OCCO4)c2c1C	SMARCA2 activ 9.2 | SMARCA2 conf 11 | GAL4-VP16 Luc inactive
CCN(CC)CCNC(=O)Cc1c(C(=O)O)n(C)c2ccccc12	SMARCA2 activ 9.5 | SMARCA2 conf inactive | GAL4-VP16 Luc inactive
Cc1cc(NC(=S)Nc2ccc(C)c(Cl)c2)n[nH]1	SMARCA2 activ 8.3 | SMARCA2 conf 10 | GAL4-VP16 Luc 6.9
CC(=O)Nc1ccc(NC(=O)c2ccc(-c3c(C)noc3C)c3ccoc23)cc1	SMARCA2 activ 8.6 | SMARCA2 conf inactive | GAL4-VP16 Luc 10
O=C(O)/C=C/C(=O)N1Cc2cc3ccccc3nc2C1	none
C=C1C(=O)[C@]23C[C@H]1CCC2[C@]1(C)C(=O)CC[C@@](C)(C(=O)O)C1C[C@@H]3O (stereo not given in full)	SMARCA2 activ 31 | SMARCA2 conf 47 | GAL4-VP16 Luc inactive
COc1ccc(-c2nnc(SCC(=O)Nc3ccc(Oc4ccccc4)cc3)n2Cc2ccco2)cc1	none (no result: bovine MsrA act, MsrA inh)
CC1CCCN(C(=O)COC(=O)c2cc(Br)ccc2O)C1 (stereo not given)	none
Cn1nc([N+](=O)[O-])nc1S(C)(=O)=O	SMARCA2 activ 52 | SMARCA2 conf 49 | GAL4-VP16 Luc inactive
CC(C)NC(=O)C1(C)CCN1C(=O)c1ccccc1 (stereo not given)	none
CCCCCCN1CCN(C2CN(Cc3cn(Cc4ccc(C(F)(F)F)cc4)nn3)S(=O)(=O)C2)CC1 (stereo not given)	none (no result: bovine MsrA act)
CN(C1CCCCC1)S(=O)(=O)c1ccc2c(c1)c(=O)c(C(=O)N1CCc3ccccc3C1)cn2C	none
Cc1ccc(CNC(=O)c2ccc3c(=O)n(CC4CCCO4)c(=S)[nH]c3c2)cc1 (stereo not given)	none
COC(=O)N/N=C\C=C\c1ccc2c(c1)OCO2	none
O=C(NC(=S)NC(=O)c1ccccc1F)c1ccccc1F	SMARCA2 activ 10.0 | SMARCA2 conf inactive | GAL4-VP16 Luc inactive
C=CCN=C1NC(c2cccc(F)c2)C(C(=O)OC)=C(C)N1C (stereo not given)	none (no result: bovine MsrA act)
O=C(COC(=O)/C=C/c1ccc2ccccc2n1)NNC(=O)c1ccc([N+](=O)[O-])cc1	none
Cc1ccc(C)c(N2CCN(C(=O)CCc3nc(-c4cccc(Cl)c4)no3)CC2)c1	none
Cc1nc2ccc(S(=O)(=O)NCC(=O)N(C)Cc3ccccc3F)cc2s1	none (no result: bovine MsrA act, MsrA inh)
Cc1ccc(S(=O)(=O)NC(CC(=O)n2nc(C)cc2C)c2ccccc2)cc1 (stereo not given)	none
COc1ccc(C2=Nn3c(nnc3-c3ccccc3Cl)SC2)cc1OC1CCOC1 (stereo not given)	SMARCA2 activ 11 | SMARCA2 conf 18 | GAL4-VP16 Luc inactive
Cc1nn(CC(=O)N2c3ccccc3NC(=O)C2(C)C)c(C)c1[N+](=O)[O-]	none
Cc1cc(C(F)(F)F)c2sc(N)nc2n1	none
CCn1c(=O)cc(SCC(=O)NCc2ccc(C)cc2)c2ccccc21	none
CC(=O)NN1C(=O)/C(=C2/Sc3ccccc3N2C)SC1=S	none
C=CCN1C(=O)C(=O)N(Cc2nc3ccccc3s2)C1=O	SMARCA2 activ 8.7 | SMARCA2 conf 8.2 | GAL4-VP16 Luc 8.3
Cc1ccccc1NC(=O)C(C)OC(=O)CCC(=O)c1ccccc1 (stereo not given)	none
O=C(COc1ccc(F)cc1)N1CCC(c2ccccc2)C1 (stereo not given)	SMARCA2 activ 8.4 | SMARCA2 conf inactive | GAL4-VP16 Luc 7.9
CCC(=O)N/C(N)=N/c1nc(C)c2cc(OC)ccc2n1	SMARCA2 activ 18 | SMARCA2 conf 35 | GAL4-VP16 Luc 13
COc1ccc(C2Nc3ccccc3C(=O)N2c2ccc(C)cc2)cc1COc1ccccn1 (stereo not given)	SMARCA2 activ 14 | SMARCA2 conf 12 | GAL4-VP16 Luc inactive
CC(C)c1ccc(C(=O)NC2=NCCS2)cc1	none
CCOC(=O)c1sc(N/N=C/c2cccc(C)c2)nc1C	none
COc1ccccc1NC(=O)c1c[nH]c2ccccc12	SMARCA2 activ 10.0 | SMARCA2 conf inactive | GAL4-VP16 Luc inactive
O=C(CNC(=O)c1ccccc1F)NCCc1ccc(Cl)cc1Cl	SMARCA2 activ 9.5 | SMARCA2 conf inactive | GAL4-VP16 Luc inactive
CC1CN(C(=O)c2ccccc2OCc2ccccc2Cl)CC(C)O1 (stereo not given)	none
c1ccc2oc(-c3ccc4nc[nH]c4c3)nc2c1	SMARCA2 activ 9.6 | SMARCA2 conf 10 | GAL4-VP16 Luc 14
COC(=O)C[C@H]1CC[C@@H](NC(=O)c2ccncc2)[C@@H](CO)O1	none (no result: bovine MsrA act)
Cc1cccc(-c2cccc3c4c([nH]c23)[C@@H]2C[C@H](N(C)C(=O)Nc3ccccc3)[C@H]([C@H](C)O)C(=O)N2CC4)c1	SMARCA2 activ 9.2 (no result: bovine MsrA act, MsrA inh) | SMARCA2 conf inactive | GAL4-VP16 Luc inactive
CC(=O)Nc1ccc(Nc2cc(C)nc3c(-c4ccc(Cl)cc4)cnn23)cc1	none
CCOc1ccc(/C(O)=C2/C(=O)C(=O)N(CCOCCO)C2c2ccccn2)cc1 (stereo not given)	SMARCA2 activ 8.6 | SMARCA2 conf inactive | GAL4-VP16 Luc inactive
O=C(O)CCCNS(=O)(=O)c1ccc(F)cc1	SMARCA2 activ 8.8 | SMARCA2 conf inactive | GAL4-VP16 Luc inactive
CC(C)=CC(=O)Nc1nnc(-c2ccccc2)s1	SMARCA2 activ 16 | SMARCA2 conf inactive | GAL4-VP16 Luc 7.8
O=C1OC(/C(=C\Nc2cc(Cl)ccc2O)[N+](=O)[O-])c2ccccc21 (stereo not given)	SMARCA2 activ 33 | SMARCA2 conf inactive | GAL4-VP16 Luc inactive
Oc1ccc(-c2nccc(-c3ccccn3)n2)cc1	SMARCA2 activ 10 | SMARCA2 conf inactive | GAL4-VP16 Luc 8.1
O=c1c2cc(N3CCOCC3)ccc2[nH]c(=S)n1CCc1ccccc1	none
c1ccc(OCc2nc3ccccc3s2)cc1	none
O=S1(=O)c2ccc(Br)cc2OC[C@@H](Cc2ccccc2)N1Cc1cn(Cc2ccccc2)nn1	none (no result: bovine MsrA act, MsrA inh)
